Assay [1] is described as follows: ATG_CRE_CIS: Attagene CIS-FACTORIAL HepG2 Assay for human cAMP Responsive Element (CRE) binding protein 3 (AID 2282926). As to conditions: HepG2 CRE cis-reporter, Attagene multiplexed mRNA; actives raise or lower the signal. Put shortly: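 Transfected HepG2 were treated for 24 hours, then RNA was extracted and reporter cDNA amplified with sequence-specific primers. Labelled fragments were separated by capillary electrophoresis, and the CRE signal was fitted bidirectionally with DMSO as baseline.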

For assay [2], the target named is CCAAT/enhancer-binding protein beta (Homo sapiens) (UniProt P17676). As to the kind of experiment: ATG_C_EBP_CIS: Attagene CIS-FACTORIAL HepG2 Assay for human CCAAT/Enhancer Binding Protein (C/EBP) beta (AID 2282927). As to conditions: HepG2 Attagene cis-factorial transcription factor reporter; actives raise or lower the signal. Summed up: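 Following a 24 h incubation with test chemical, transfected HepG2 cells yielded RNA whose reporter transcripts were quantified by RT-PCR and fluorescent capillary electrophoresis, with DMSO serving as baseline for bidirectional fitting.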
CCAAT/enhancer-binding protein beta (Homo sapiens), sequence (P17676 whole entry, looked up): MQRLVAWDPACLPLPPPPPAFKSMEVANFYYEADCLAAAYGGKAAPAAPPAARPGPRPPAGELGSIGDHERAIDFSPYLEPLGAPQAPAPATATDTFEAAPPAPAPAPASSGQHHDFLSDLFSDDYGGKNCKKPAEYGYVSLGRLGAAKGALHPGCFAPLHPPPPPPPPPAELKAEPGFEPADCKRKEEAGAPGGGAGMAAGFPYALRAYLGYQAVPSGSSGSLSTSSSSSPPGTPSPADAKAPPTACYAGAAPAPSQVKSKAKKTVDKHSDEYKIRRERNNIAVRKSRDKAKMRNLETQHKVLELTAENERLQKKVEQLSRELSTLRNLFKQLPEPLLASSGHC

Assay [3] in a line: ATG_CMV_CIS: Attagene CIS-FACTORIAL HepG2 Assay for human CMV (Internal Marker) (AID 2282928).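 Also: endpoint acts as a background internal control marker rather than a target.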 The conditions noted are these: HepG2 CMV promoter reporter, transcription factor profiling; actives raise or lower the signal. Put shortly:
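After transient transfection of HepG2 with reporter transcription units driven by cis-regulatory promoters, cells receive test chemical for 24 h. Labeled reporter amplicons, digested with HpaI, are sized and quantified by capillary electrophoresis against DMSO.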

Assay [4] in a line: ATG_DR4_LXR_CIS: Attagene CIS-FACTORIAL HepG2 Assay for human Liver X Receptor (LXR), DR4 submotif (AID 2282929). As to conditions: HepG2 Attagene DR4 cis-reporter, mRNA transcription; actives raise or lower the signal. Put shortly:
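Measures endogenous transcription factor activity via a DR4-driven reporter transcript in human HepG2 cells. Compounds incubated 24 h; mRNA quantified by RT-PCR and capillary electrophoresis, analysed as gain or loss of signal versus DMSO.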

Assay [5] has as its target Aryl hydrocarbon receptor (Homo sapiens) (UniProt P35869). Description: ATG_Ahr_CIS: Attagene CIS-FACTORIAL HepG2 Assay for human Aryl Hydrocarbon Receptor (Ahr) (AID 2282930). The conditions noted are these: HepG2 AhR cis-factorial reporter transcription; actives raise or lower the signal. Summed up: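 Values derive from bidirectional fitting against DMSO negative control. Underlying signal: cis-element reporter mRNA in transiently transfected HepG2, harvested 24 h post-dose and measured by RT-PCR plus capillary electrophoresis.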

Assay [6] can be described thus: ATG_AP_1_CIS: Attagene CIS-FACTORIAL HepG2 Assay for human Activator Protein 1 (AP-1) (AID 2282931). The conditions noted are these: HepG2 Attagene cis-factorial AP-1 reporter mRNA; actives raise or lower the signal. Summed up: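 Bidirectional concentration-response fitting against DMSO controls. Underlying signal: reporter mRNA from cis-promoter constructs in transiently transfected HepG2, measured after 24 h by RT-PCR and capillary electrophoresis.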

Assay [7] in a line: ATG_AP_2_CIS: Attagene CIS-FACTORIAL HepG2 Assay for human Activator Protein 2 (AP-2) (AID 2282932). The conditions noted are these: HepG2 AP-2 cis-reporter, Attagene transcription factor profiling; actives raise or lower the signal. Summed up:
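HepG2 cells were transiently transfected with multiple cis-promoter reporter transcription units and dosed for 24 h. Reporter mRNA was measured by RT-PCR with capillary electrophoresis fluorescence; bidirectional fits relative to DMSO baseline.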

A short description of assay [8]: ATG_BRE_CIS: Attagene CIS-FACTORIAL HepG2 Assay for human Bone Morphogenetic Protein (BMP) Response Element (BRE) (AID 2282933). As to conditions: HepG2 BMP response element reporter, Attagene transcription factor profiling; actives raise or lower the signal. Put shortly:
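After a 24 h chemical treatment, transiently transfected HepG2 cells were lysed for RNA; reporter transcripts were quantified by fluorescent RT-PCR and capillary electrophoresis, normalised to DMSO.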

For assay [9], the target named is Retinoic acid receptor alpha (Homo sapiens) (UniProt P10276). Description: ATG_DR5_RAR_CIS: Attagene CIS-FACTORIAL HepG2 Assay for human Retinoic Acid Receptor Alpha (RARE), DR5 submotif (AID 2282934). As to conditions: HepG2 Attagene cis-factorial RARE DR5 reporter, mRNA; actives raise or lower the signal. Summed up: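 Endpoint fitted in both directions relative to DMSO as negative control. It reflects DR5 cis-element reporter mRNA induction in transiently transfected HepG2 cells, measured 24 h after dosing through RT-PCR and fluorescent capillary electrophoresis.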
Retinoic acid receptor alpha (Homo sapiens), sequence (P10276 whole entry, looked up): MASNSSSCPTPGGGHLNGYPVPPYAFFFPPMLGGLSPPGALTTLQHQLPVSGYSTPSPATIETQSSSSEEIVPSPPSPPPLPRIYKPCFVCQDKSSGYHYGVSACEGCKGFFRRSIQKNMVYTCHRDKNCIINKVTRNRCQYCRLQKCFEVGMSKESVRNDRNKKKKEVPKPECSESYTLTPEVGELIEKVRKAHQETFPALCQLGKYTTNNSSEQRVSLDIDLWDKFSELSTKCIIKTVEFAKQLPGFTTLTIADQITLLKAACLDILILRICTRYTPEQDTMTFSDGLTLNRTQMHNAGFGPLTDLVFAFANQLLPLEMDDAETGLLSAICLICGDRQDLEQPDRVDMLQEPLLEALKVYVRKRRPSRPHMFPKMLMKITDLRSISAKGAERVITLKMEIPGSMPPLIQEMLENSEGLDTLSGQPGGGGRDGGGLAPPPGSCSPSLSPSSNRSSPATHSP

In assay [10] the target is Transcription factor E2F1 (Homo sapiens) (UniProt Q01094). As to the kind of experiment: ATG_E2F_CIS: Attagene CIS-FACTORIAL HepG2 Assay for human E2F Transcription Factor 1 (AID 2282935). As to conditions: HepG2 Attagene cis-reporter, E2F reporter RNA transcripts; actives raise or lower the signal. Put shortly: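 HepG2 cells transiently transfected with multiplexed cis-element reporter units, dosed for 24 h. Reporter mRNA measured by RT-PCR, 6-FAM primer-extension labeling, HpaI digestion and capillary electrophoresis; bidirectional fit versus DMSO baseline.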
Transcription factor E2F1 (Homo sapiens), sequence (Q01094 whole entry, looked up): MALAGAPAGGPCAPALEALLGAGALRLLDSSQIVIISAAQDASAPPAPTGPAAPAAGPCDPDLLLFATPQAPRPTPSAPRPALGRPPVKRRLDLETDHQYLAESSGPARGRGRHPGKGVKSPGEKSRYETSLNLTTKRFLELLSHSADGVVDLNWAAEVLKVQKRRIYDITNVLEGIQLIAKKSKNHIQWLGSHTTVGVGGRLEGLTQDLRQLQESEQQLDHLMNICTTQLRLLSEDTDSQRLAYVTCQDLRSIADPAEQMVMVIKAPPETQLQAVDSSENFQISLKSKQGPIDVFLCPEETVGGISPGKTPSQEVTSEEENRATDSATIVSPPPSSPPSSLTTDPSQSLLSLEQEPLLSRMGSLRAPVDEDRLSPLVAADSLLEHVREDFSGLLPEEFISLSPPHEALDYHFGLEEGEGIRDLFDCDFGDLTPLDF

The nature of assay [11]: ATG_E_Box_CIS: Attagene CIS-FACTORIAL HepG2 Assay for human Enhancer Box (E-box) (AID 2282936). As to conditions: HepG2 E-box cis-reporter transcription, actives raise or lower the signal. Put shortly:
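HepG2 cells transiently transfected with multiplexed cis-element reporter units sensing endogenous transcription factor activity; 24 h compound exposure. Reporter mRNA measured by RT-PCR, 6-FAM primer extension, HpaI digestion and capillary electrophoresis; bidirectional fit versus DMSO.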

Assay [12] in a line: ATG_M_61_CIS: Attagene CIS-FACTORIAL HepG2 Assay for M61 Transcription Factor (Internal Marker) (AID 2282937). The conditions noted are these: HepG2 Attagene CIS-FACTORIAL M61 internal marker reporter; actives raise or lower the signal. Put shortly:
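Fluorescence from labelled cDNA fragments, separated by capillary electrophoresis, quantifies reporter induction. HepG2 cells bearing transiently transfected cis-promoter MRTUs were incubated with test chemical for 24 h; DMSO defined baseline for gain/loss fitting.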

A short description of assay [13]: ATG_EGR_CIS: Attagene CIS-FACTORIAL HepG2 Assay for human Early Growth Response 1 (EGR1) (AID 2282938). The conditions noted are these: HepG2 Attagene CIS-FACTORIAL EGR reporter mRNA; actives raise or lower the signal. Summed up:
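Cell-based multiplex transcription assay: HepG2 carrying transfected cis-element reporter units, 24 h chemical treatment. Fluorescence from capillary electrophoresis of RT-PCR products gives mRNA levels; fitting is bidirectional relative to DMSO.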

The nature of assay [14]: ATG_M_19_CIS: Attagene CIS-FACTORIAL HepG2 Assay for M19 Transcription Factor (Internal Marker) (AID 2282939). As to conditions: HepG2 Attagene CIS-FACTORIAL M19 internal marker reporter; actives raise or lower the signal. Put shortly: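 In this multiplexed cell assay, transiently transfected HepG2 reporter units report endogenous transcription-factor activity; after 24 hours of treatment, labelled reporter cDNA fragments are quantified by capillary electrophoresis and fitted bidirectionally against DMSO.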

The nature of assay [15]: ATG_Ets_CIS: Attagene CIS-FACTORIAL HepG2 Assay for human Erythroblast Transformation Specific (ETS) (AID 2282941). The conditions noted are these: HepG2 ETS cis-reporter transcription, actives raise or lower the signal. Put shortly: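 Human HepG2 hepatoma cells were transiently transfected with promoter-driven reporter constructs and treated for 24 hours. Reporter transcripts were quantified by RT-PCR with fluorescent primer extension; bidirectional curve fitting used DMSO as reference.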

Assay [16] has as its target Hepatocyte nuclear factor 3-beta (Homo sapiens) (UniProt Q9Y261). As to the kind of experiment: ATG_FoxA2_CIS: Attagene CIS-FACTORIAL HepG2 Assay for human Forkhead box A2 (FOXA2) (AID 2282942). As to conditions: HepG2 cis-reporter transcription factor activity, 24 h; actives raise or lower the signal. Put shortly: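 In transiently transfected human HepG2 cells, promoter-driven reporter mRNA levels after 24 h chemical exposure are determined via RT-PCR with capillary electrophoresis. DMSO serves as baseline for bidirectional fitting.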

Assay [17] can be described thus: ATG_FoxO_CIS: Attagene CIS-FACTORIAL HepG2 Assay for human Forkhead box O (FoxO) (AID 2282943). The conditions noted are these: HepG2 Attagene cis-reporter, FoxO element, mRNA; actives raise or lower the signal. Summed up: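 Values reflect reporter mRNA induction or loss in HepG2 cells 24 h post-dosing, fitted bidirectionally with DMSO as negative control and baseline. Detection used RT-PCR and fluorescence capillary electrophoresis.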

Assay [18] is described as follows: ATG_GLI_CIS: Attagene CIS-FACTORIAL HepG2 Assay for human Zinc Finger Protein GLI1 (AID 2282945). The conditions noted are these: HepG2, Attagene cis-factorial reporter mRNA, GLI element; actives raise or lower the signal. Put shortly: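 HepG2 cells transiently transfected with cis-promoter multiplexed reporter units report endogenous transcription factor activity. After 24 h chemical exposure, reporter mRNA was quantified by RT-PCR, 6-FAM labelling, HpaI digestion and capillary electrophoresis, with bidirectional fitting against DMSO.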

Assay [19] deals with Bile acid receptor (Homo sapiens) (UniProt Q96RI1). Description: ATG_IR1_CIS: Attagene CIS-FACTORIAL HepG2 Assay for human Nuclear Receptor Subfamily 1 Group H Member 4 (NR1H4), IR1 submotif (AID 2282946). As to conditions: IR1 reporter transcription, actives raise or lower the signal. Summed up:
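Transient MRTU transfection, HepG2; 24 h dosing; RNA → RT-PCR → 6-FAM primer extension → HpaI digest → capillary electrophoresis fluorescence. Gain/loss of signal fitted relative to DMSO.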

The nature of assay [20]: ATG_GATA_CIS: Attagene CIS-FACTORIAL HepG2 Assay for human GATA Binding Protein (AID 2282944). The conditions noted are these: HepG2 GATA cis-element reporter, Attagene multiplex mRNA; actives raise or lower the signal. Summed up: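 Measures endogenous transcription factor-driven reporter mRNA in HepG2 cells transiently carrying cis-regulated constructs. 24 h dosing; RNA via oligo(dT) reverse transcription, PCR, HpaI digestion, capillary electrophoresis; fitted relative to DMSO.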

Structures are written as SMILES. Some compounds were tested as several samples or in several runs, with calls that do not always agree. Active and inactive are the calls of the source. The calls were made as follows: active = hit-call score of the fitted dose curve at least 0.9, where 1 is the maximum; inactive = score below 0.9.

Hepatocyte nuclear factor 3-beta (Homo sapiens), sequence (Q9Y261 whole entry, looked up): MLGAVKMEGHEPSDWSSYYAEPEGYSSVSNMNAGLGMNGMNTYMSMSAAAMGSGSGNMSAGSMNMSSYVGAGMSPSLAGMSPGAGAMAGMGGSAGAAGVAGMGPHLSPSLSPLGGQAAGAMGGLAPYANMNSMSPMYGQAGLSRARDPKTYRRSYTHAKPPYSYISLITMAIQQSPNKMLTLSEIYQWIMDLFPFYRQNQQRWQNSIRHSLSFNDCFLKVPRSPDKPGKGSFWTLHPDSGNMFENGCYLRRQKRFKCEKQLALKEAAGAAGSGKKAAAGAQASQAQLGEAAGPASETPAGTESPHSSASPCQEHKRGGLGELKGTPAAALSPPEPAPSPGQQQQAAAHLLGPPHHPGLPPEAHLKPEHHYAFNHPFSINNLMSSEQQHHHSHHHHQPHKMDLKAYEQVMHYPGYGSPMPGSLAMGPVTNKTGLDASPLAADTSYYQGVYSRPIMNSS
Aryl hydrocarbon receptor (Homo sapiens), sequence (P35869 whole entry, looked up): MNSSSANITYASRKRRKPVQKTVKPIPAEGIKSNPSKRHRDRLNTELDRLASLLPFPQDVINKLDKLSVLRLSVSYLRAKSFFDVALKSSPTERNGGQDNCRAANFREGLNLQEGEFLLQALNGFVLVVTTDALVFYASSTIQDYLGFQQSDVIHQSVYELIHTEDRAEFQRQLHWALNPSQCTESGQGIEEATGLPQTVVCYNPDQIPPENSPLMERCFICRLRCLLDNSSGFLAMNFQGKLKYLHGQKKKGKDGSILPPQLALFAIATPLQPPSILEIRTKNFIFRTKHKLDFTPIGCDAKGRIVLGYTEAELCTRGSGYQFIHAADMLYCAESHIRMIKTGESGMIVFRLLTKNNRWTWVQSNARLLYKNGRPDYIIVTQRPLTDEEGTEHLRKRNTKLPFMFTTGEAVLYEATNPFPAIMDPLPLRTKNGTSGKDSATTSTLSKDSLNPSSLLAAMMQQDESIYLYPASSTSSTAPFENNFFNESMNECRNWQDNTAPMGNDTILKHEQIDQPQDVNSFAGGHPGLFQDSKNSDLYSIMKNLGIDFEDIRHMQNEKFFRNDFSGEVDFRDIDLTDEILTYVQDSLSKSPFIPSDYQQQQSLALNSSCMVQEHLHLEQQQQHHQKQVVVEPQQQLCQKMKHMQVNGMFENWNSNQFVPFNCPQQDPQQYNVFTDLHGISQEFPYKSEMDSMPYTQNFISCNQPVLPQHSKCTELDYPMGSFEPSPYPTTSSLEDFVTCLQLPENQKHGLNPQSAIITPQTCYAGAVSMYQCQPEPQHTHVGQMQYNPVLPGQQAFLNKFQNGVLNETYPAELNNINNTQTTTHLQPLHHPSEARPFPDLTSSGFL
Bile acid receptor (Homo sapiens), sequence (Q96RI1 whole entry, looked up): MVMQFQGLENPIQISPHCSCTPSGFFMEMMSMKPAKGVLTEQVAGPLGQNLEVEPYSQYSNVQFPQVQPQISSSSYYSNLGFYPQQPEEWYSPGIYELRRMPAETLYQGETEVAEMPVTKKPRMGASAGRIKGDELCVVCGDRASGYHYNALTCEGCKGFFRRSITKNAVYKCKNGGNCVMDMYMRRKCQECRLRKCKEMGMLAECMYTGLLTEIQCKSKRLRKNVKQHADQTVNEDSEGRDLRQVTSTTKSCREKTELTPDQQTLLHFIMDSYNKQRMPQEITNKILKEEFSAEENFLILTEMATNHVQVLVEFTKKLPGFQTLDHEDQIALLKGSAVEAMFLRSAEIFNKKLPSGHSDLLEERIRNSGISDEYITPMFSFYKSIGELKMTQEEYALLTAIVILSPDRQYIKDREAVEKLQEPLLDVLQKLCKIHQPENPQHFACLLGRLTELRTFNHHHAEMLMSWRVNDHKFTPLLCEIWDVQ

With `COP(=O)(OC)OC(Br)C(Cl)(Cl)Br` (stereo unspecified), the outcome in [1], in assay [2], in assay [3], in assay [4], in assay [5] and in [6] was inactive. The call in assay [7], in [8], in [9], in assay [10], in assay [11] and in assay [12] was inactive. In addition, the call in [13], in [14], in [15], in assay [16], in [17] and in [18] was inactive. In addition, in assay [19], the result was inactive.

Regarding `O=[N+]([O-])c1cc(C(F)(F)F)c(Cl)c([N+](=O)[O-])c1Nc1ncc(C(F)(F)F)cc1Cl`, the compound was classed as inactive in assay [1], in assay [2], in assay [3], in assay [4], in assay [5] and in assay [6]. Moreover, the outcome in [7], in assay [8], in assay [9], in assay [10], in assay [12] and in assay [13] was inactive. For the same compound, the outcome in [14], in assay [15], in [16], in assay [17], in assay [20] and in [18] was inactive. Moreover, the result in [19] was inactive. The concentration at half-maximal activity (AC50) was 7.85 µM (active) in [2]; 11.1 µM (active) in assay [4]; 19.1 µM (active) in assay [5]; 2.7 µM (active) in [6]; 2.63 µM (active) in assay [8]; 9.39 µM (active) in assay [10]. Further, the values for the AC50 in assay [16] and in assay [19] were 20 µM (active) and 12.9 µM (active), respectively.

Regarding `CCOC(=O)CC(SP(=O)(OC)OC)C(=O)OCC` (stereo unspecified), the call in assay [1], in assay [2], in [3], in assay [4], in [5] and in assay [6] was inactive. Moreover, the compound was called inactive in assay [7], in assay [8], in assay [9], in assay [10], in assay [11] and in assay [12]. Moreover, the call in [13], in [14], in [15], in assay [16], in [17] and in [20] was inactive. The result in assay [18] and in assay [19] was inactive.

For orientation: AC50 means the midpoint of the concentration-response curve, whichever way the signal moves.

The values above are taken from PubChem BioAssay (EPA / NIEHS).
